Source: PubChem BioAssay AID485270 (The Scripps Research Institute Molecular Screening Center, 2010)
Among all 330,000 compounds or so, about 5,800 (1.8%) were called active. The full list was thinned out, with actives kept by preference. A number with no mark means an inactive call. Cut-off read from the data, not from the text of the source: active = inhibition mostly above about 38% (no sharp cut-off); inactive = mostly below about 40%.

What follows are compounds tested against Orexin/Hypocretin receptor type 1 (Homo sapiens) (UniProt O43613) (assay: blocks the human orexin 1 receptor (AID 485270;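 note: 0% = agonist challenge alone and 100% = reference antagonist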)). Settings: OX1R-expressing cells, FRET antagonist read-out; at 6.6 µM; hits give high values.
Sequence of Orexin/Hypocretin receptor type 1 (Homo sapiens) (O43613 whole entry, looked up): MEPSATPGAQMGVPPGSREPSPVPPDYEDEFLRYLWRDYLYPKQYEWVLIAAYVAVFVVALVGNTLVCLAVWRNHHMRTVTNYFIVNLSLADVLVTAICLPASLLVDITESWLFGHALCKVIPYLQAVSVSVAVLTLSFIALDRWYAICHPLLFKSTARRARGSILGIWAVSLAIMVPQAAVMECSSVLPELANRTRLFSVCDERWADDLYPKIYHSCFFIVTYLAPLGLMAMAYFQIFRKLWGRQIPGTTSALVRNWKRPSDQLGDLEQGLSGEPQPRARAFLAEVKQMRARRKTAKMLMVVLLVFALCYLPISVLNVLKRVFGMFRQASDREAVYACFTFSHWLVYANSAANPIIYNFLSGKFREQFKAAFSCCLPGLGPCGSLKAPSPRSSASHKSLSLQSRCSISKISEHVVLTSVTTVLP
`COc1cccc(C(=O)OCC(=O)c2[nH]c(C)c(C(C)=O)c2C)c1` was tested, and the inhibition was 12.8%.
With `O=C(COc1ccccc1F)NNC(=O)c1cc(Br)ccc1Cl` the inhibition was 12.4%.
`COc1cccc(NC(=O)CN(C)C(=O)c2cc(C3CC3)nn2-c2ccccc2)c1` showed an inhibition of 14%.
`CC(C)(C)n1ncc2c(=O)n(Cc3c(Cl)cccc3Br)cnc21` was tested, and the inhibition was 11.1%.
In the case of `CC(=O)Nc1ccc(S(=O)(=O)NCC(=O)OCC(=O)c2ccc[nH]2)cc1`, the inhibition is reported as 7.15%.
`CCN1CCN(c2c(Cl)cccc2NC(=O)c2ccc(Br)o2)CC1` showed an inhibition of 14.6%.
Work on `CC(=O)Nc1ccc(S(=O)(=O)Nc2ccc(N3CCCCC3)cc2)cc1` yielded an inhibition of 16.6%.
`O=C(NCC#CCSc1nnc(-c2cccc3ccccc23)o1)c1cccs1` showed an inhibition of 8.58%.
`COc1cccc(CNS(=O)(=O)c2ccc3c(c2)CC(C)N3C(=O)C2CCC2)c1` (centres undefined) was tested, and the inhibition was 53.7% (active).
For `CN(C(=O)CSc1nnc(-c2c[nH]c3ccccc23)o1)C1CCS(=O)(=O)C1` (centres undefined), the inhibition was 16.6%.
For `O=C(NCC1CC1)c1onc(CSc2ccccc2)c1C(=O)NCC1CC1`, the inhibition was 28.4%.
In the case of `CCCOc1ccc(/C(O)=C2/C(=O)C(=O)N(CCN(C)C)C2c2ccc(OC)c(OC)c2)cc1` (centres undefined), the inhibition is reported as 31.1%.
For `Cc1ccc(N(CC(=O)Nc2cc(C)cc(C)c2)S(=O)(=O)c2cccc3nonc23)cc1`, the inhibition was 46.5% (active).
`COc1ccccc1NC(=O)COC(=O)c1ccccc1SCC(=O)N1CCCC1` gave an inhibition of 23.9%.
With `CN(c1ccccc1)S(=O)(=O)c1cccc(NC(=O)Cc2c(F)cccc2Cl)c1` the inhibition was 26.3%.
In the case of `CCN(CC)CCN1C(=O)C(=O)/C(=C(/O)c2ccc(OC)c(OC)c2)C1c1ccccn1` (centres undefined), the inhibition is reported as 51.5% (active).
In the case of `CC(C)C(NC(=O)c1c(F)cccc1F)C(=O)NNC(=O)c1ccccc1` (centres undefined), the inhibition is reported as 2.8%.
In the case of `CC(C)(C)NC(=O)CN(C(=O)c1ccc(Cl)nc1)c1cccc2ccccc12`, the inhibition is reported as 9.37%.
With `C=CCn1c(SCC(=O)Nc2nc3ccccc3s2)nnc1-c1ccccc1O` the inhibition was 53% (active).
`Cc1ccc(C2(C)NC(=O)N(CC(=O)N3CC(=O)Nc4ccccc43)C2=O)cc1` (centres undefined) showed an inhibition of 2.94%.
`CC(C)(C)c1cc(C(=O)N/N=C/c2ccc([N+](=O)[O-])s2)n[nH]1` was tested, and the inhibition was 56.3% (active).
For `CC1CCCCC1NC(=O)COc1ccc(C#N)cc1` (centres undefined), the inhibition was 1.71%.
For `COc1cc2ccccc2cc1C(=O)Nc1ccc(N2CCOCC2)cc1`, the inhibition was 63.5% (active).
In the case of `Cc1cc(NC(=O)CN2C(=O)NC(CC(C)C)C2=O)no1` (centres undefined), the inhibition is reported as 4.3%.
`O=C(/C=C/c1ccc([N+](=O)[O-])o1)NNC(=O)c1ccc(F)cc1` was tested, and the inhibition was 57.8% (active).
With `N#Cc1ccc(C(=O)Nc2cccc3cccnc23)c(F)c1` the inhibition was 11%.
Compound `Cc1ccsc1C(=O)N/N=C/c1ccc([N+](=O)[O-])cc1` has an inhibition of 53.6%.
`COCCCNC(=O)CC1C[C@H](C(=O)N2CCCCC2)[C@@]2(CCc3ccccc3)c3[nH]c4ccccc4c3CCN2C1=O` (some centres undefined) was tested, and the inhibition was 2.77%.
For `O=C(NCCCN1CCOCC1)c1cn(-c2ccccc2)nc1-c1ccc(F)cc1`, the inhibition was 1.24%.
In the case of `Nc1ncnc2c1ncn2[C@@H]1O[C@H](CNS(=O)(=O)c2ccc(-c3ccno3)s2)[C@@H](O)[C@H]1O`, the inhibition is reported as 6.23%.
Work on `Cc1noc(C)c1C(=O)OC(C)C(=O)Nc1ccc2c(c1)OCO2` (centres undefined) yielded an inhibition of 6.68%.
In the case of `Cc1ccc(S(=O)(=O)N2[C@@H](c3ccc(Br)cc3)C(C(=O)O)=C[C@H]2CC2CCCC2)cc1`, the inhibition is reported as 31.2%.
In the case of `N/C(=N\OC(=O)c1ccc2c(c1)OCO2)c1ccc(Br)cc1`, the inhibition is reported as 10.9%.
With `COc1cc(C(=O)Nc2oc(-c3ccccc3)c(-c3ccccc3)c2C#N)cc(OC)c1OC` the inhibition was 24.6%.
